Inconclusive results are not listed. Values without a mark were called inactive. The source made the active and inactive calls. Calls come from the whole dose curve; as a rule, active = well fitted curve in the direction sought with a large enough effect; inconclusive = small, poorly fitted or top-dose-only effect, or another doubt; inactive = no such curve, though single readings can be large or run the other way.
target: Polyunsaturated fatty acid lipoxygenase ALOX15 (Homo sapiens) (UniProt P16050); assay: Counterscreen qHTS for inhibitors of human arachidonate 12S-lipoxygenase (ALOX12): ALOX15 Assay; details: purified ALOX15 enzyme activity; series mostly up to 110 µM; activity change, negative = inhibition: at the top concentration; note: 0% is about no effect
Sequence (P16050 whole entry, looked up): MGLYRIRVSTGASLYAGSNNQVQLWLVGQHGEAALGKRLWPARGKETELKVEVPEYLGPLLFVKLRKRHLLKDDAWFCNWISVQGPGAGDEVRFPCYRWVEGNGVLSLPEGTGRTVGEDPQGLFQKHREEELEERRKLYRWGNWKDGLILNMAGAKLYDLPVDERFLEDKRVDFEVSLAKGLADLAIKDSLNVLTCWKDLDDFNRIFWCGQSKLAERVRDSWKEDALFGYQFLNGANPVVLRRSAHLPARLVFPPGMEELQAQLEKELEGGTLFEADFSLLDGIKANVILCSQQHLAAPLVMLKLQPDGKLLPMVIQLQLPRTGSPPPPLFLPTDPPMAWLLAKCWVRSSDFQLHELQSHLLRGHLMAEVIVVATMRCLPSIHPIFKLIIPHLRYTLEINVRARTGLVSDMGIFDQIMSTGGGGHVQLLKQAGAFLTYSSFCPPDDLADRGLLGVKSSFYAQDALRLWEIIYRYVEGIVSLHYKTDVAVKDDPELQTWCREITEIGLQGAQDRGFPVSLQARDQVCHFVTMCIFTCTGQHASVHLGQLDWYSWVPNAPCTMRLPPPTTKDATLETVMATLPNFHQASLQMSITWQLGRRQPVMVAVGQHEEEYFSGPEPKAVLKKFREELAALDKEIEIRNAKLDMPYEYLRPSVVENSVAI
Summary of the method: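 Xylenol orange–ferric complex formation, read as the 573 nm to 405 nm absorbance ratio, tracks product from 50 uM arachidonic acid turned over for 30 min at RT. Enzyme is 40 nM ALOX15, pH 7.5 HEPES buffer, compound-preincubated 15 min.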

**Q.** How did the “activity change, negative = inhibition” value turn out when `CCN1CCCC12Cc1ccccc1CN([S+](C)(=O)[O-])C2` (configuration not stated) was run?
**A.** The value was 17.5% [at 146 µM].

**Q.** For `CN1CC(=O)N(C2CCCNCC2)Cc2c(NCC3CC3)ncnc21` (configuration not stated), which “activity change, negative = inhibition” value is on record?
**A.** Its value is 2.11%.

**Q.** With `O=C1NC2(Cc3ccccc31)CN(C(=O)c1ccc3c(c1)OCO3)C2` as the compound, how does the “activity change, negative = inhibition” value read?
**A.** The value was -17.4% [at 146 µM].

**Q.** For `CCc1ccc(CN2CCCC3(Cc4ccccc4CNC3=O)C2)s1` (configuration not stated), which “activity change, negative = inhibition” value is on record?
**A.** The value was 11.2% [at 146 µM].

**Q.** For `O=C(c1ccccc1F)N1CC(Oc2ccc3c(c2)OCO3)C1`, which “activity change, negative = inhibition” value is on record?
**A.** Its value is -22.9% [at 146 µM].

**Q.** Which “activity change, negative = inhibition” value does the source give for `CC1CCCCC1Nc1ncnc2c1CN(C1CCCNCC1)C(=O)CN2C` (configuration not stated) here?
**A.** The value was -23.7%.

**Q.** For `CN1CCC(C(=O)N2Cc3ccccc3CC3(CCCCN3CC3CCNCC3)C2)CC1` (configuration not stated), which “activity change, negative = inhibition” value is on record?
**A.** The value was -19.6%.

**Q.** For `O=C1NC2(Cc3ccccc31)CN(C(=O)c1ccccc1F)C2`, which “activity change, negative = inhibition” value is on record?
**A.** Its value is -11.3% [at 146 µM].

**Q.** For `O=C1NCc2ccccc2CC12CCN(Cc1cccc(C(F)(F)F)c1)C2` (configuration not stated), which “activity change, negative = inhibition” value is on record?
**A.** Its value is -18.5%.

**Q.** `COc1ccc2c(c1)CCCN2C1CNC1` was tested. Which “activity change, negative = inhibition” value did it give?
**A.** Its value is -22.1% [at 233 µM].

**Q.** For `CC(=O)NCCCC(=O)N1CCOC2(CCN(C(=O)CCCN)CC2)C1`, which “activity change, negative = inhibition” value is on record?
**A.** Its value is -31.6%.

**Q.** `COc1ccc(N2CC3CCC(C2)N3Cc2cccc(Cl)c2)cc1` was tested. Which “activity change, negative = inhibition” value did it give?
**A.** Its value is -20.7%.

**Q.** `FC(F)(F)c1cccc(C2=NOC3(CCN(Cc4ccsc4)C3)C2)c1` (configuration not stated) was tested. Which “activity change, negative = inhibition” value did it give?
**A.** Its value is -6.94%.

**Q.** With `CC(=O)NCCC(=O)N1Cc2ccccc2CC2(CCCN2CC2CCNCC2)C1` (configuration not stated) as the compound, how does the “activity change, negative = inhibition” value read?
**A.** The value was -22.8%.

**Q.** `O=c1[nH]c(C2CCN(Cc3ccc(-c4cccnc4)cc3)CC2)nc2ccc(F)cc12` was tested. Which “activity change, negative = inhibition” value did it give?
**A.** The value was -8.08%.

**Q.** For `Nc1ccccc1CN1CCCC2(Cc3ccccc3CNC2=O)C1` (configuration not stated), which “activity change, negative = inhibition” value is on record?
**A.** The value was -0.583% [at 146 µM].

**Q.** With `CC(=O)Nc1ccc(CN2CCC(c3nc4ccc(C)cc4c(=O)[nH]3)CC2)cc1` as the compound, how does the “activity change, negative = inhibition” value read?
**A.** The value was 6.35%.

**Q.** With `COc1cccc(N2C(=O)NC(=NC3CCCC3)C23CCN(CC2CC2)C3)c1` (configuration not stated) as the compound, how does the “activity change, negative = inhibition” value read?
**A.** Its value is -4.92%.

**Q.** How did the “activity change, negative = inhibition” value turn out when `Cc1ccc(-c2ccc(CN)cc2)cc1Cl` was run?
**A.** The value was 24.8% [at 146 µM].

**Q.** For `CN1CC(=O)N(C2CCCNCC2)Cc2c1ncnc2N1CCC(N2CCCC2)CC1` (configuration not stated), which “activity change, negative = inhibition” value is on record?
**A.** The value was 3.04%.

**Q.** For `CCCC(=O)N1Cc2ccccc2CC2(CCCN(C)C2)C1` (configuration not stated), which “activity change, negative = inhibition” value is on record?
**A.** The value was -26% [at 146 µM].

**Q.** With `O=C(N1CCOCC1)N1CCCC1c1nnc2n1CCNC2` (configuration not stated) as the compound, how does the “activity change, negative = inhibition” value read?
**A.** The value was -2.38% [at 146 µM].

**Q.** How did the “activity change, negative = inhibition” value turn out when `COc1ccc(CN2CCCC23Cc2ccccc2CNC3=O)cc1OC` (configuration not stated) was run?
**A.** Its value is -13.2%.

**Q.** Which “activity change, negative = inhibition” value does the source give for `COc1ccc(CCNc2ncnc3c2CN(C2CCCNC2)C(=O)CN3C)cc1` (configuration not stated) here?
**A.** The value was -23%.

**Q.** `CC(C)(C)OC(=O)N1CC(Nc2ccc(O)cc2)C1` was tested. Which outcome did it give?
**A.** Its outcome is “inactive”.

**Q.** `CC(C)C(=O)N1Cc2ccccc2CC2(CCCCN2CC2CCNC2)C1` (configuration not stated) was tested. Which “activity change, negative = inhibition” value did it give?
**A.** The value was -17.1%.

**Q.** For `Cc1noc(C)c1C(=O)N1CCN(c2ccc(Cl)nn2)C(=O)C1`, which “activity change, negative = inhibition” value is on record?
**A.** Its value is -19.1% [at 146 µM].

**Q.** How did the “activity change, negative = inhibition” value turn out when `CCc1ccc(CN2CCCC23Cc2ccccc2CNC3=O)cc1` (configuration not stated) was run?
**A.** The value was 13.6% [at 146 µM].

**Q.** How did the “activity change, negative = inhibition” value turn out when `CSc1ccc(-c2ccc(C(=O)O)cc2)cc1` was run?
**A.** The value was -17.8% [at 146 µM].

**Q.** For `COc1ccc(CNc2ncnc3c2CN(C2CCCNC2)C(=O)CN3C)cc1OC` (configuration not stated), which “activity change, negative = inhibition” value is on record?
**A.** Its value is 14.1%.

**Q.** How did the “activity change, negative = inhibition” value turn out when `Cc1ccc(-c2cccc(CN)c2)cc1Cl` was run?
**A.** Its value is -12.2% [at 146 µM].

**Q.** With `CCOCCCNc1ncnc2c1CN(C1CCCNCC1)C(=O)CN2C` (configuration not stated) as the compound, how does the “activity change, negative = inhibition” value read?
**A.** Its value is 1.99%.

**Q.** Which “activity change, negative = inhibition” value does the source give for `O=C(O)c1cccc(-c2ccsc2)c1` here?
**A.** Its value is 7.2% [at 233 µM].

**Q.** For `O=C1Nc2ccccc2C12CCN(S(=O)(=O)c1ccccc1)C2` (configuration not stated), which “activity change, negative = inhibition” value is on record?
**A.** Its value is -2.33% [at 146 µM].

**Q.** Which “activity change, negative = inhibition” value does the source give for `CCOC(=O)C1CC1CN1CCCC2(Cc3ccccc3CNC2=O)C1` (configuration not stated) here?
**A.** The value was 1.6%.

**Q.** For `CN1CC(=O)N(C2CCCNC2)Cc2c(NC3CCCCC3)ncnc21` (configuration not stated), which “activity change, negative = inhibition” value is on record?
**A.** Its value is -25.8%.

**Q.** `O=C(NC1CC1)c1cc(C2CC2)nc2onc(C3CCNC3)c12` (configuration not stated) was tested. Which “activity change, negative = inhibition” value did it give?
**A.** Its value is -20.2% [at 146 µM].

Reference: PubChem BioAssay AID1671192 (National Center for Advancing Translational Sciences (NCATS), 2021)
